# Screening data (PubChem BioAssay)
# Most compounds without a hit are left out; they make up all but 11% or so of the library.
# AMA1 RON2 block – qHTS for Inhibitors of AMA1-RON; Towards Development of Antimalarial Drug Lead: Primary Screen; Plasmodium falciparum AMA1 (3D7) - RON2 peptide interaction; AlphaScreen AMA1-biotinylated RON2 peptide binding; Potency, µM (highest dose often 58.2 µM), for inactives: at the highest dose activity change, negative = inhibition, hits mostly inhibitors; hit rate 0.2% among 360,000; AID 720542, 2013;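 note: 0% = vehicle wells and -100% = peptide control; nearly all actives have a fitted effect of over 45% in size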
#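 AMA1 (3D7) with his tag at 25 nM final met compounds first, then biotinylated RON2 peptide at 25 nM; detection used donor plus acceptor beads, 10 µg/mL apiece, read by AlphaScreen after 30 min at room temperature.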
# HCV inhibitor – qHTS Assay for Inhibitors of Hepatitis C Virus (HCV) | Huh7.5.1 HCVcc-Cre infection, luciferase reporter, 44 h | Potency, µM (series often up to 41.8 µM), for inactives: at the top dose activity change, negative = inhibition, usual class: inhibitors | hit rate 3.4% among 340,000 | AID 651820, 2012
#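 Luciferase read-out (15 sec integration) after a 15 min room-temperature substrate step quantifies HCVcc-Cre infection. Cells, 1,000 per well, had compound added 4 h post-plating, then virus at ~0.5 moi, and were cultured 44 h.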
# Pf growth 48h – Primary qHTS for delayed death inhibitors of the malarial parasite plastid, 48 hour incubation | P. falciparum luciferase growth in erythrocytes, 48 h | Potency, µM (top dose mostly 28.7 µM), for the others: at the highest dose activity change, negative = inhibition, actives largely listed as inhibitors | hit rate 5.9% among 310,000
#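 Erythrocytes infected with P. falciparum carrying an integrated firefly luciferase reporter (2% hematocrit, 0.1% parasitemia final) were exposed to compounds in RPMI 1640 with 0.5% Albumax at 37 C, 5% CO2. Growth inhibition was scored as reduced luminescence.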
# Pf growth 96h – Primary qHTS for delayed death inhibitors of the malarial parasite plastid, 96 hour incubation. P. falciparum luciferase reporter growth, 96 h. Potency, µM (titrated, usually from 28.7 µM), for inactives: top-dose activity change, negative = inhibition, most hits filed as inhibitors. hit rate 6.9% among 320,000
#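 Two-generation exposure (96 h) targets delayed-death phenotype. Reporter parasites carrying integrated firefly luciferase, in red cells at 2% hematocrit and 0.05% parasitemia final, kept at 37 C, 5% CO2; luminescence loss indicates inhibition.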
# Active calls of the source: *; ? = inconclusive; · = no result shown; [ ] = remark or other dose. Calls come from the whole dose curve; as a rule, active = well fitted curve in the direction sought with a large enough effect; inconclusive = small, poorly fitted or top-dose-only effect, or another doubt; inactive = no such curve, though single readings can be large; an effect the other way counts as inactive or inconclusive. Unless noted, % is set by controls: 0 for no effect and ±100 for the full control effect; potency is the fitted concentration of half-maximal effect.
SMILES,AMA1 RON2 block,HCV inhibitor,Pf growth 48h,Pf growth 96h
N#Cc1ccc(C(=O)N2CCCCC2c2cc(C(=O)Nc3cccc(C#N)c3)no2)cc1 (stereo not given),0%,·,·,·
COc1ccc(O)c(/C=N/Nc2nc3ccccc3[nH]2)c1,?,4%,1.9µM*,2%
COC(=O)c1cccc(NC(=O)CSc2nc3cccnc3n2C)c1,16%,14µM*,?,·
Cc1ccc(C(=O)NNC(=O)C2CCCN(c3ncccn3)C2)cc1 (stereo not given),-1%,-14%,-9%,?
Cc1ccc(NC(=O)C(c2ccccc2)N2CCN(C(=O)c3ccco3)CC2)cc1Cl (stereo not given),-10%,0%,10µM*,?
Cc1ccc(CNCc2cc3c(C(C)(C)C)nn(-c4ccccc4)c3[nH]c2=O)cc1,11%,10µM*,0.37µM*,·
COc1ccccc1NC(=O)N1CCN(CCc2ccccc2)CC1,-8%,16%,4.1µM*,-4%
CC(C)Cn1c(=O)c2ccccc2n2c(SCC(=O)N3c4ccccc4CC3C)nnc12 (stereo not given),-21%,-1%,18%,40%
NC(=O)c1nsc(C(=O)N(c2ccc(F)cc2)C(C(=O)NCC2CCCO2)c2ccc3ncccc3c2)c1N (stereo not given),-11%,-2%,?,25%
C[C@@H]1CN([C@@H](C)CO)C(=O)c2cccc(NS(C)(=O)=O)c2O[C@H]1CN(C)CC1CCCCC1,-2%,16%,·,·
COc1ccc(OC)c2[nH]c(=O)c(CCNC(=O)Cc3cccs3)cc12,-14%,-5%,-9%,-7%
Nc1nc2c(Cl)ccc(Cl)c2s1,-3%,-2%,?,8.3µM*
O=C(Nc1sc2c(c1C(=O)c1ccccc1)CCCC2)c1cccnc1,-3%,?,0%,0.37µM*
Cc1ccc(S(=O)(=O)Nc2nnc(C3CCCCC3)s2)cc1,-8%,14%,34%,-5%
Fc1ccc(C2c3[nH]c4ccccc4c3CCN2Cc2ccoc2)cc1 (stereo not given),-29%,-1%,?,?
Cc1ccc(SCCNC(=S)Nc2cc(C)ccc2C)cc1,50%,-24%,·,8.3µM*
Cc1ccc(NC(=O)c2ccncc2)cc1S(=O)(=O)N(C)C,-2%,0%,18%,12%
O=C1C=C(c2ccccc2)C[C@H](c2cccs2)[C@H]1n1cnc([N+](=O)[O-])c1,-1%,-29%,13µM*,?
Cn1c(-c2ccsc2)c(-c2cccs2)c2cc(-c3ccc4[nH]ccc4c3)ccc21,-9%,?,5.2µM*,5.9µM*
CC(Cc1ccccc1)NC(=O)c1cc([N+](=O)[O-])ccc1Cl (stereo not given),1%,-23%,?,?
COc1ccc(/C=N/n2cncn2)cc1Cn1nc(C)c([N+](=O)[O-])c1C,23%,-20%,-8%,12%
CCc1cc(CNC(=O)c2ccc(OC3CCN(C(C)=O)CC3)c(OC)c2)on1,7%,9%,-10%,0%
CC(C)c1ccc(NC(=O)CSc2n[nH]c(=O)n2-c2cccnc2)cc1,-5%,-4%,-3%,13µM*
COc1ccc(/C=N/Nc2cc(C)nc(N)n2)cc1,9%,1%,9.3µM*,-2%
N#CC1(Nc2ccc(C(=O)O)cc2)CCCC1,-6%,29%,·,·
SMILES,AMA1 RON2 block,HCV inhibitor,Pf growth 48h,Pf growth 96h
COC(=O)CN1C(=S)N(c2ccc(Cl)cc2)C(=O)C1CC(=O)Nc1ccccc1 (stereo not given),-7%,14%,-28%,?
Cc1cc(C(=O)CN2C(=O)NC3(CCCC3)C2=O)c(C)n1-c1ccc2c(c1)OCO2,8%,10%,11%,?
COC(=O)c1c(C)noc1-c1snnc1C,6%,25%,-4%,31%
Cc1c(NC(=O)CN2CCN(c3ccc(O)cc3)CC2)c(=O)n(-c2ccccc2)n1C,1%,6%,?,6.6µM*
O=C(c1ccc(S(=O)(=O)NCc2ccco2)cc1)N1CCN(Cc2ccc3c(c2)OCO3)CC1,11%,?,-5%,-8%
O=C(Nc1cccnc1)OCc1ccccc1,5%,15%,51%,-16%
CCOC(=O)c1cc2c(C)n(-c3ccc(C)cc3)c(C)c2ccc1=O,-23%,11µM*,?,0%
COc1ccc(CCNCc2ccccc2)cc1,-28%,4%,-8%,9%
O=C(CN1C(=O)C2CC=CCC2C1=O)Nc1ccc(S(=O)(=O)Nc2nccs2)cc1 (stereo not given),3%,10%,82%,-6%
NC(=O)c1cc(NC(=O)c2cc(Br)c(Br)s2)cc(C(N)=O)c1,-12%,16%,-15%,8.3µM*
CCOC(=O)c1oc2ccc(S(=O)(=O)Nc3ccc4c(c3)n(C)c(=O)n4C)cc2c1C,-9%,?,?,·
CCCCC1=CC2=C(c3ccco3)C(=O)C(C)(OC(=O)c3ccc(OC)cc3)C(=O)C2=CN1CC(C)C (stereo not given),9%,15%,27%,?
